Experimental data: PubChem BioAssay (NCATS)
Inconclusive results are not listed. Calls of active or inactive are those of the source. Calls follow the shape of the dose curve; as a rule, active = well fitted curve in the direction sought with a large enough effect; inconclusive = small, poorly fitted or top-dose-only effect, or another doubt; inactive = no such curve, though single readings can be large; an effect the other way counts as inactive or inconclusive.

What was measured:
[1] = tested on: KB-3-1; test: Cytotoxic Profiling of Annotated Libraries Using Quantitative High-Throughput Screening (AID 1296008); conditions: Five cell lines viability, CellTiter-Glo ATP luminescence, 48-72 h; max response: active compounds read low; also: nearly all actives have a fitted effect of over 60% in size; as to max response: % is scaled to controls: 0 for no effect and ±100 for the full control effect
Procedure, shortened: (§1)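 Cells exposed to compounds for 48 or 72 hr at 37 degrees Celsius. Viability read as ATP-coupled luminescence with CellTiter-Glo after 10 min at room temperature.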

[2] = tested on: NIH3T3; test: as above; conditions: Five cell lines viability, CellTiter-Glo ATP luminescence, 48-72 h; max response: active compounds read low
Procedure, shortened: as §1

[3] = tested on: HEK293T; test: qHTS assay to identify novel small-molecules to repurpose for Merkel cell carcinoma treatment (AID 1296009); conditions: MCC and control cell lines, CellTiter-Glo viability, 72 h; series mostly up to 44.8 µM; also: nearly all actives have a fitted effect of over 60% in size
Procedure, shortened: (§2)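 Cells were incubated with compound for 72 hr at 37 degree celsius before CellTiter-Glo addition. Luminescence was normalized with no-cell wells as full cytotoxicity and DMSO as baseline.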

[4] = tested on: NIH3T3; test: as above; conditions: MCC and control cell lines, CellTiter-Glo viability, 72 h; at 44.8 µM (top of the series) unless noted
Procedure, shortened: as §2

[5] = tested on: C33A; test: Primary qHTS to identify gynecologic anti-cancer compounds using libraries of approved drugs and bioactive compounds (AID 1345084); conditions: Gynecologic cancer cell panel viability, ATPlite luminescence, 48 h; series mostly up to 57.5 µM; also: % is scaled to controls: 0 for no effect and ±100 for the full control effect; nearly all actives have a fitted effect of over 55% in size
Procedure, shortened: (§3)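 Cells, 1,000 per well, plated 16 h, then exposed 48 h at 37 C to compounds. Viability by ATPlite luminescence after 15 min at room temperature.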

[6] = tested on: CAOV3; test: as above; conditions: Gynecologic cancer cell panel viability, ATPlite luminescence, 48 h; series mostly up to 57.5 µM
Procedure, shortened: as §3

[7] = tested on: CASKI; test: as above; conditions: Gynecologic cancer cell panel viability, ATPlite luminescence, 48 h; series mostly up to 57.5 µM
Procedure, shortened: as §3

[8] = tested on: Es-2; test: as above; conditions: Gynecologic cancer cell panel viability, ATPlite luminescence, 48 h; series mostly up to 57.5 µM
Procedure, shortened: as §3

[9] = tested on: HeLa; test: as above; conditions: Gynecologic cancer cell panel viability, ATPlite luminescence, 48 h; series mostly up to 57.5 µM
Procedure, shortened: as §3

[10] = tested on: Hek293T; test: as above; conditions: Gynecologic cancer cell panel viability, ATPlite luminescence, 48 h, control line for the selectivity index; series mostly up to 57.5 µM
Procedure, shortened: as §3

[11] = tested on: JEG-3; test: as above; conditions: Gynecologic cancer cell panel viability, ATPlite luminescence, 48 h; series mostly up to 57.5 µM
Procedure, shortened: as §3

[12] = tested on: OV90; test: as above; conditions: Gynecologic cancer cell panel viability, ATPlite luminescence, 48 h; series mostly up to 57.5 µM
Procedure, shortened: as §3

[13] = tested on: PA-1; test: as above; conditions: Gynecologic cancer cell panel viability, ATPlite luminescence, 48 h; series mostly up to 57.5 µM
Procedure, shortened: as §3

C[C@@H]1O[C@@H](O[C@@H]2[C@@H](O)[C@@H](O)[C@H](O[C@@H]3[C@@H](O)[C@@H](O[C@]4(CO)O[C@H](CO)[C@@H](O)[C@@H]4OC(=O)/C=C/c4ccc(O)cc4)O[C@H](CO)[C@H]3OC(=O)/C=C/c3ccc(O)cc3)O[C@H]2C)[C@H](O)[C@H](O)[C@H]1O
inactive: outcome [1] | outcome [2] | outcome [3] inactive [at 9.27 µM] | outcome [4] inactive [at 9.27 µM] | activity change, negative = cytotoxicity [5] 0.544% [at 11.6 µM] | activity change, negative = cytotoxicity [6] 16.9% [at 11.6 µM] | activity change, negative = cytotoxicity [7] -0.379% [at 11.6 µM] | activity change, negative = cytotoxicity [8] 1.92% [at 11.6 µM] | activity change, negative = cytotoxicity [9] 11% [at 11.6 µM] | activity change, negative = cytotoxicity [10] 1.13% [at 11.6 µM] | activity change, negative = cytotoxicity [11] -6.75% [at 11.6 µM] | activity change, negative = cytotoxicity [12] 7.74% [at 11.6 µM] | activity change, negative = cytotoxicity [13] -5.64% [at 11.6 µM]

COc1cc(-c2cccc(O)c2)cc2c1OCO2
inactive: outcome [1] | outcome [2] | Potency [3] | outcome [4] | Potency [5] | Potency [6] | Potency [7] | Potency [8] | Potency [9] | Potency [10] | Potency [11] | Potency [12] | Potency [13]

CC(=O)O[C@H](C[C@@H](C)[C@H]1C(=O)[C@H](O)[C@@]2(C)[C@@H]3CCC4C(C)(C)[C@@H](O[C@@H]5OC[C@H](O)[C@H](O)[C@H]5O)CC[C@@]45C[C@@]35CC[C@]12C)[C@@H]1OC1(C)C (stereo not given in full)
inactive: outcome [1] | outcome [2] | Potency [3] | outcome [4] inactive [at 17.4 µM] | Potency [5] | Potency [6] | Potency [7] | Potency [8] | Potency [9] | Potency [10] | Potency [11] | Potency [12] | Potency [13]

COC1CC(OC2CCC3(C)C(=CCC4C3CCC3(C)C(C(C)O)CCC43O)C2)OC(C)C1OC1OC(C)C(OC2OC(COC3OC(COC4OC(CO)C(O)C(O)C4O)C(O)C(O)C3O)C(O)C(O)C2O)C(OC)C1O (stereo not given)
inactive: outcome [1] | outcome [2] | outcome [3] inactive [at 9.27 µM] | outcome [4] inactive [at 9.27 µM] | activity change, negative = cytotoxicity [5] 3.94% [at 11.6 µM] | activity change, negative = cytotoxicity [6] 2.24% [at 11.6 µM] | activity change, negative = cytotoxicity [7] 16.9% [at 11.6 µM] | activity change, negative = cytotoxicity [8] 1.08% [at 11.6 µM] | activity change, negative = cytotoxicity [9] -2.66% [at 11.6 µM] | activity change, negative = cytotoxicity [10] -3% [at 11.6 µM] | activity change, negative = cytotoxicity [11] -1.13% [at 11.6 µM] | activity change, negative = cytotoxicity [12] 3.31% [at 11.6 µM] | activity change, negative = cytotoxicity [13] 5.02% [at 11.6 µM]

CC1(C)CCC(C)(C)c2cc([C@@H](O)C(=O)Nc3ccc(C(=O)O)cc3F)ccc21
inactive: outcome [1] | outcome [2] | Potency [3] | outcome [4] | Potency [5] | Potency [6] | Potency [7] | Potency [8] | Potency [9] | Potency [10] | Potency [11] | Potency [12] | Potency [13]

C=CC1C(O[C@@H]2O[C@H](CO)[C@@H](O)[C@H](O)[C@H]2O)OC=C(C(=O)OC)C1Cc1nccc2c1[nH]c1ccccc12 (stereo not given in full)
inactive: max response [1] 5.15% | outcome [2] | Potency [3] | outcome [4] inactive [at 17.4 µM] | Potency [5] | Potency [6] | Potency [7] | Potency [8] | Potency [9] | Potency [10] | Potency [11] | Potency [12] | Potency [13]

CC(C)(OC1OC(CO)C(O)C(O)C1O)C1CCC(O)(CO)C2CC(O)C(C)(O)C2C1 (stereo not given)
inactive: max response [1] 2.34% | outcome [2] | Potency [3] | outcome [4] inactive [at 17.4 µM] | Potency [5] | Potency [6] | Potency [7] | Potency [8] | Potency [9] | Potency [10] | Potency [11] | Potency [12] | Potency [13]

O=C(/C=C/c1ccccc1)OCC1=CC[C@@H]2C(C(=O)O)=CO[C@@H](O[C@@H]3O[C@H](CO)[C@@H](O)[C@H](O)[C@H]3O)[C@H]12
inactive: outcome [1] | outcome [2] | Potency [3] | outcome [4] inactive [at 17.4 µM] | Potency [5] | Potency [6] | Potency [7] | Potency [8] | Potency [9] | Potency [10] | Potency [11] | Potency [12] | Potency [13]

CCOC(=O)N1CCC(NCCNC(=O)c2ccccc2C)CC1
inactive: max response [1] 6.5% | outcome [2] | Potency [3] | outcome [4] | Potency [5] | Potency [6] | Potency [7] | Potency [8] | Potency [9] | Potency [10] | Potency [11] | Potency [12] | Potency [13]

CN1C(=O)N[C@@H](Cc2c[nH]c3c(Cl)cccc23)C1=O
inactive: max response [1] -1.43% | outcome [2] | Potency [3] | outcome [4] | Potency [5] | Potency [6] | Potency [7] | Potency [8] | Potency [9] | Potency [10] | Potency [11] | Potency [12] | Potency [13]
